# Data: PubChem BioAssay
# A number with no mark means an inactive call. How the calls were made is not given here.
# Biological target: Pantothenate synthetase (Mycobacterium tuberculosis (strain ATCC 25618 / H37Rv)) (UniProt P9WIL5)
# Assay: Recombinant Mtb pantothenate synthetase (PanC) inhibitors, coupled enzyme, confirmatory (AID 375);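 further: 0% = full reaction with vehicle and 100% = no enzyme background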
# Conditions: coupled enzyme assay; at 10 µM, hits give high values
# Chain of Pantothenate synthetase (Mycobacterium tuberculosis (strain ATCC 25618 / H37Rv)) (P9WIL5 whole entry, looked up): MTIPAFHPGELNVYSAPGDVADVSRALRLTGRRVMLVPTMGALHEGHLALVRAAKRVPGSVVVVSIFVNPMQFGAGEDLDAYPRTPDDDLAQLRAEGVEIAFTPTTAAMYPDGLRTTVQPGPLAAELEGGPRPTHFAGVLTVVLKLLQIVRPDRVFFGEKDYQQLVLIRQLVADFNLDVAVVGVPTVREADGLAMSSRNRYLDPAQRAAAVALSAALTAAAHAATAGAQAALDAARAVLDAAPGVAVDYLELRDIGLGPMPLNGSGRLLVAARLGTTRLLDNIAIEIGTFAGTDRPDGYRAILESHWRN
row,Compound,inhibition [%]
1,COc1cccc(-c2noc(C3CCCN(C(=O)Cc4ccccc4)C3)n2)c1 (configuration not stated),0
2,COc1ccc(CCN2CCC(Nc3nc4ccccc4n3Cc3ccc(F)cc3)CC2)cc1,2
3,Cc1cc(C)n(Cc2cc(C)c(Cn3nc(C)cc3C)cc2C)n1,3
4,CCOC(=O)c1ccc(N(CC(=O)NC2CCCC2)C(=O)CNC(=O)c2ccco2)cc1,6
5,O=C(c1ccccc1)c1ccncc1,10
6,O=C(CP(=O)(CO)CO)c1ccc(Cl)cc1,0
7,CCOC(=O)c1c(NC(=O)CSc2nnc(-c3cccnc3)o2)sc(C)c1C,4
8,Cc1ccccc1NC(=O)c1ccccc1,10
9,O=c1c2c(nc3nc(COc4ccccc4)[nH]n13)CCC2,0
10,CC(C)(C)OC(=O)N1CCN(c2ccc(NC(=O)c3cc4ccccc4oc3=O)cc2)CC1,6
11,COc1ccc2c(c1)CCc1c(C(=O)NCc3cccnc3)noc1-2,0
12,O=C(NC1CCN(Cc2nnnn2CCc2ccccc2)CC1)c1ccccc1F,3
13,Cc1nc2nc(Cc3ccccc3)[nH]n2c(=O)c1Cc1ccccc1,5
14,Cc1ccc(C)c(S(=O)(=O)NCc2cccnc2)c1,7
15,Cc1nc2ccc(S(=O)(=O)NCC(=O)N3CCc4ccccc4C3)cc2s1,2
16,CC(C)(C)c1ccc2c(c1)OCC(C(=O)O)O2 (configuration not stated),4
17,Cc1cccc(C(=O)N2CCN(C(=O)c3cccc(C)c3)C(C)C2)c1 (configuration not stated),0
